Screening results as filed in PubChem.
Only a selection was taken, and hits are over-represented in it overall.
Tg IFNy HTS – inhibitors of Toxoplasma gondii growth with IFN-gamma | Toxoplasma gondii growth in IFN-gamma-treated host cells; stronger effect = lower value | activity change, negative = inhibition, % (concentration not given with the values) | hit rate 3.8% among 69,000 | AID 1259416; in the data active = activity change below about -70%, passing the limit was not always enough;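 note: host cells are HeLa cells infected with Toxoplasma gondii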
Large screens that a line does not name were inactive; ! = not active in a repeat.

O=C(Nc1cccc(F)c1)N1CC(C(=O)N2CCOCC2)C2(CCOCC2)C1 (stereo not drawn)	none
C[C@@H]1CN([C@@H](C)CO)C(=O)c2cc(NC(=O)Nc3ccc(C(F)(F)F)cc3)ccc2O[C@@H](C)CCCCO[C@@H]1CN(C)S(=O)(=O)c1ccc(Cl)cc1	none
CCN(C)S(=O)(=O)NCC1CCN(Cc2ccccc2F)C1 (stereo not drawn)	none
CCc1ccc(CNC(=O)c2nnn(Cc3nc(-c4cccc(C)c4)oc3C)c2C)cc1	Tg IFNy HTS -80
CC(=O)c1cc(C(=O)NCCCN2CCCc3ccccc32)cs1	none
O=C(c1ccco1)N1CC2(CCNCC2)c2cc(Cl)ccc21	none
C/C(=N\N=C1\NC(=O)C(CC(=O)Nc2ccc(Cl)cc2)S1)c1ccco1 (stereo not drawn)	none
Nc1ccccc1Nc1nc2ccccc2[nH]1	none
CS(=O)(=O)N1C[C@H](C(=O)NCc2ccco2)C[C@@H]2OCC[C@@H]21	none
Cc1ccc(C2=NC3(CCN(Cc4cccc(Cl)c4)CC3)NC2=O)cc1C	none
O=C(c1cc(=O)c2ccccc2o1)N1Cc2cnn(CCO)c2C1	none
C=CCNc1nc(NCC=C)nc(N2CCN(C(c3ccc(F)cc3)c3ccc(F)cc3)CC2)n1	Tg IFNy HTS -72
COc1ccccc1C1(O)CCN(CCCn2c3ccccc3c3ccccc32)CC1	Tg IFNy HTS -77!
COc1ccc(S(=O)(=O)N(C)C[C@H]2OCCCC[C@H](C)Oc3ccc(NC(=O)Cc4ccccc4)cc3C(=O)N([C@H](C)CO)C[C@@H]2C)cc1	Tg IFNy HTS -84
COc1ccc(F)c(CN2CCCC(Cn3ccnc3)C2)c1 (stereo not drawn)	none
CCc1nc(SCc2nnc(-c3ccc(C)cc3)o2)c2c(C)c(C)sc2n1	none
COc1ccc2c(c1)c(=O)oc1cc3occ(C(C)(C)C)c3cc12	none
O=C(Cn1ncc2c(N3CCCCC3)ncnc21)NCc1ccccc1	Tg IFNy HTS -92
Cc1nnsc1C(=O)N1CC[C@@H]2OCCN(C)[C@@H]2C1	none
Nc1cnc(-c2ccc(-c3ccn[nH]3)cc2)cn1	none
CC1CN(CCCn2c3ccccc3c3ccccc32)CC(C)N1 (stereo not drawn)	none
CCOC(=O)c1nc(Nc2cccc(C)c2)c2ccccc2n1	none
Cc1nnsc1C(=O)Nc1ccc(-n2nc(C(F)(F)F)cc2C(F)(F)F)cc1	Tg IFNy HTS -81
CCCc1nc(CN(CC)C(=O)C2=CC(=O)CC(C)(C)O2)no1	none
Cc1cc(C(=O)N2CCCCCC2c2nn(C)cc2Cl)on1 (stereo not drawn)	none
CCOc1ccc(CNC(=O)c2ccc(-c3nc(CN4CCc5ccccc54)c(C)o3)cc2)cc1	none
COC(=O)C[C@H]1CC[C@@H]2[C@@H](COc3ccc(NC(=O)Nc4cccc(C#N)c4)cc3C(=O)N2C)O1	Tg IFNy HTS -79
CCS(=O)(=O)N1CCOCC1c1csc(C)n1 (stereo not drawn)	none
CC(C)N1CCc2ncn(C(C)C)c2C1C(=O)N(C)Cc1ccccn1 (stereo not drawn)	none
Cc1nc2ccccn2c1CC(=O)N1CCCC(c2ccc(Cc3cccc(F)c3)cn2)C1 (stereo not drawn)	none
C[C@H](CO)N1C[C@H](C)[C@@H](CN(C)CC2CC2)OCCCC[C@H](C)Oc2ccc(NC(=O)c3ccccc3)cc2C1=O	none
CCc1cnc(N2[C@H](C#N)[C@H](c3ccc(C#Cc4ccccc4F)cc3)[C@@H]2CO)s1	none
COc1ccc(CN(C(=O)c2cc(-c3ccc(C)cc3)on2)C2CCN(C)CC2)cc1	Tg IFNy HTS -76
Cc1cccc(N2CCCC3(C2)CN(S(=O)(=O)C2CC2)CCO3)c1 (stereo not drawn)	none
Cc1ccc(-c2nc(CN3CCN(C(=O)Nc4ccc(C)c(Cl)c4)CC3)c(C)o2)cc1	none
Cc1cccc(C(=O)NCCc2sc(-c3ccccc3)nc2C)c1	none
O=c1[nH]c2ccccc2cc1CN1CCc2c([nH]c3ccccc23)C1	none
Cc1ccc2c(c1)C(=O)CC1(CCN(C(=O)C3CCCC3)CC1)O2	none
CC(C)N1CCO[C@H]2CN(S(=O)(=O)Cc3ccccc3)CC[C@@H]2C1	none
Cc1ccc(CN2C[C@@H]3c4nc(N(C)C)ncc4CS(=O)(=O)[C@H]3C2)cc1	none
Cc1ccc(CC(=O)N2CCn3cc(Cn4cncn4)nc3C2)cc1	Tg IFNy HTS -74
COc1ccccc1OCc1cc(C(=O)N(C)Cc2cc(C)no2)no1	none
COCC1CN(Cc2ccc(OC)cc2)Cc2nn(CC3CC3)cc21 (stereo not drawn)	none
Cc1cccc(CO[C@@H]2C[C@@H]3CN(C(=O)c4cccnc4)CCN3C2)n1	none
Cc1cc(C(=O)Nc2ccc3c(c2)C(=O)N(C)[C@@H]2CC[C@H](CC(=O)NCc4ccc(-c5ccccc5)cc4)O[C@@H]2CO3)no1	Tg IFNy HTS -87
CCc1cccc(OCCCN(C)C(=O)c2ncccc2O)c1	none
O=C(COc1ccc(Cl)cc1)NCc1ccccc1	none
COc1ccc(NC(=O)CN2CCC3(CC2)N=C(c2ccc(F)cc2)C(=O)N3)c(OC)c1	none
CCN(C)S(=O)(=O)c1csc(C(=O)Nc2ccc(C)cc2)c1	none
O=C(c1ccccn1)N1CCO[C@@H]2[C@H]1CC[C@H]2OCC1CCOCC1	none
O=C1CCc2cc(S(=O)(=O)N3CCCc4ccccc43)cc3c2N1CCC3	none
O=C(c1cnc2ccccc2c1)N1CCC2(CC(=O)N(c3cccc(F)c3)C2)C1 (stereo not drawn)	Tg IFNy HTS -74
Cc1c(C(=O)Nc2ccc(N3CCC(N4CCOCC4)CC3)c(C#N)c2)cnn1-c1ccc(Cl)cc1	Tg IFNy HTS -84
CCOc1ccc(C2c3[nH]c4ccccc4c3CCN2C(=O)c2ccc(OC)c(OC)c2)cc1 (stereo not drawn)	none
O=C(CN1C(=O)CCc2cc(S(=O)(=O)N3CCOCC3)ccc21)NCc1cccs1	none
Cc1ccc(NC(=O)Cn2c(=O)cc(C(=O)N3CCOCC3)c3ccccc32)c(Cl)c1	none
CC(=O)N1CCCC(c2cncc(-c3cncnc3)n2)C1 (stereo not drawn)	none
Cc1[nH]nc2ccc(-c3cncc(OC[C@@H](N)Cc4ccccc4)c3)cc12	Tg IFNy HTS -78
NC(=O)c1cc(-c2ccccc2)sc1NC(=O)c1cccs1	Tg IFNy HTS -83
c1csc(CN2CC[C@H]3[C@@H]2CCN3CC2CCOCC2)c1	none
NC(=O)c1sc(-c2ccsc2)cc1NC(=O)c1cccs1	none
Cc1ccnc(NCCn2cnc(-c3ccccc3)c2-c2ncc[nH]2)c1	none
COc1ccc(NC(=O)c2nnn(Cc3nc(-c4ccc(Cl)cc4)oc3C)c2C)cc1	none
Cc1ccc(S(=O)(=O)Nc2ccc3c(c2)C(=O)N([C@H](C)CO)C[C@@H](C)[C@@H](CN(C)Cc2ccc(C(F)(F)F)cc2)O3)cc1	none
O=C(c1ccco1)N1CCCn2nnc(COCCN3CCCC3)c2C1	none
Cc1noc(C)c1NC(=O)c1cccc(CN2CC[C@@H]3CCCC[C@H]3C2)c1	none
COc1ccc(C2CN=NC23CSc2ccccc2C3=O)cc1 (stereo not drawn)	Tg IFNy HTS -82
COc1ccccc1-c1nc2cnccn2c1NCCC(=O)N1CCC(C)CC1	none
O=C(NC1CCCC1)N1CC[C@H]2CN(Cc3ccc(Cl)cc3)S(=O)(=O)[C@@H]2CC1	Tg IFNy HTS -89
CNC(=O)CC1CC2(CCN(S(=O)(=O)c3cccs3)CC2)c2ccccc21 (stereo not drawn)	none
CC(c1cccc(-c2nccc(C(F)(F)F)n2)c1)N1CCCC1 (stereo not drawn)	none
O=S(=O)(c1cccc(C(F)(F)F)c1)N1CCC(N2CCOCC2)CC1	none
COc1ccc2[nH]cc(CCNC(=O)c3ccc(N4CCCC4)c(S(=O)(=O)N4CCCC4)c3)c2c1	none
O=C(Nc1cc(C(F)(F)F)ccc1N1CCCCC1)c1ccncc1	none
COc1cc(C)ccc1-c1c(-c2ccccc2)ncn1C(C)Cc1cnccn1 (stereo not drawn)	none
O=C(O)[C@H]1C[C@@H](C(=O)Nc2ccc(F)cc2)CN(C(=O)C2CCOCC2)C1	none
CCc1nc(Nc2ccc3c(c2)OCO3)c2nnn(Cc3ccccc3Cl)c2n1	Tg IFNy HTS -99
CCn1c(-c2cc(NC(=O)c3cnccn3)n[nH]2)cc2ccccc21	none
Cc1ccc2[nH]cc(CCN3CC(C(=O)NCCc4ccc(F)cc4)CC3=O)c2c1 (stereo not drawn)	none
COc1cccc(C#Cc2ccc3c(c2)O[C@H](CN(C)C(=O)CN2CCOCC2)[C@@H](C)CN([C@@H](C)CO)S3(=O)=O)c1	none
COc1ccc(S(=O)(=O)Nc2ccc3c(c2)C(=O)N([C@H](C)CO)C[C@@H](C)[C@H](CN(C)S(=O)(=O)c2ccc(Cl)cc2)OCCCC[C@H](C)O3)cc1	Tg IFNy HTS -113
CN(CCC(=O)Nc1ccccc1Cl)Cc1cc(C2CC2)n[nH]1	none
O=C(c1n[nH]c2c1CCCCCC2)N1CCCN(c2ccccn2)CC1	none
